PrP 5UTR inh – inhibition of PrP 5' UTR reporter expression. cell-based PrP 5' UTR mRNA reporter, plate reader. inhibition, % (test concentration not listed). actives 0.35% (n = 340,000). AID 488862; in the data active = inhibition above about 52%; also: 0 = median of the neutral control wells
SSB-PriA inh – K. pneumoniae PriA-SSBct interaction inhibition | AlphaScreen SSBct-PriA binding, biotinylated peptide | inhibition, % at 33 µM | actives 0.6% (n = 430,000) | AID 1272365; in the data active = inhibition mostly above about 37%, no sharp cut-off; inactive = mostly below about 20%;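 also: plate controls were negative control peptide for no effect and reference peptide for full effect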
3CLpro inhibitor – SARS-CoV 3CLpro protease inhibition. P0C6X7. recombinant SARS-CoV 3CLpro, quenched FRET peptide cleavage. inhibition, % at 6 µM. actives 0.14% (n = 290,000). AID 1706; in the data active = inhibition above about 12%
PrPC surface inh – inhibitors of human cell surface prion protein PrPC; P04156; TR-FRET read-out; inhibition, % at 13.8 µM; actives 0.43% (n = 370,000); in the data active = inhibition above about 24%; also: 0% = median of the test wells and 100% = reference compound wells
BJeLR lethal – kills HRASV12-expressing BJeLR cells | AID 1554 | inhibition, % (test concentration not listed) | actives 0.17% (n = 300,000) | BJeLR (HRASV12) viability, CellTiter-Glo ATP luminescence, 48 h; in the data active = inhibition above about 50%
Active calls of the source: *; x = not tested or not shown; ! = not confirmed by another sample. Only some compounds are listed: those with a hit (about 1.2% of all), similar ones and a draw of the others.

SMILES	PrP 5UTR inh	SSB-PriA inh	3CLpro inhibitor	PrPC surface inh	BJeLR lethal
O=C(c1cc2ccccc2o1)N1CCC(S(=O)(=O)c2ccc(Cl)cc2)C1 (stereo not given)	x	-2	x	x	x
COc1cc(NCCCC(C)N)c2ncccc2c1 (stereo not given)	-9	49*	0	-52	3
COc1ccc(CCNS(=O)(=O)c2ccc(N3CCCC3=O)cc2)cc1	-17	-9	2	11	5
CCN(CC)CCN(C(=O)c1ccc2ccccc2c1)c1nc2ccc(OC)cc2s1	-26	31	-4	-5	-7
O=C(CSc1nccn1Cc1ccc(Cl)cc1)Nc1ccc2c(c1)OCCO2	x	42*	x	x	x
C/C(=N/NS(=O)(=O)c1cccc([N+](=O)[O-])c1)c1c[nH]c2ccccc12	-153	x	2	-5	8
Cc1cccc(-n2c(Cc3cccn3C)nnc2SCC(=O)N2CCN(c3ccccc3)CC2)c1C	x	36*	x	x	x
CCc1cccc(C)c1NC(=S)NCCc1c(C)[nH]c2ccc(C)cc12	-7	40*	0	9	1
C=CCN=c1scc(-c2ccccc2)n1N=Cc1ccccn1	x	46*	x	x	x
O=C(NCCCn1ccnc1)C(=O)NCC1OCCN1S(=O)(=O)c1ccccc1 (stereo not given)	-22	43*	-4	1	-5
CCc1ccc(O)c2ncccc12	x	28	x	x	x
O=C(CCN1CCN(C(c2ccccc2)c2ccccc2)CC1)N/N=C\c1ccc(Cl)cc1	x	16	x	x	x
CCCCCCCCn1c(NS(=O)(=O)c2ccc(C)cc2)c(S(=O)(=O)c2ccc(C)cc2)c2nc3ccccc3nc21	x	54*	x	x	x
O=C(c1ccoc1)N1CCSC(c2ccccc2)CC1 (stereo not given)	x	9	x	x	x
Cn1cccc1-c1cc(C(=O)N/N=C/c2cccc(Br)c2)[nH]n1	x	47*	x	x	x
Cc1nn(-c2ccccc2)c(N)c1N=O	x	4	-4	-12	-1
O=C(CN1CCCCC1)Nc1sc2c(c1C(=O)Nc1ccc(F)cc1)CCCC2	x	-13	x	x	x
CCCN1CCCc2cc(CCNS(=O)(=O)c3ccc(OC)cc3)ccc21	x	62*	x	x	x
O=C(CC1CC2CCC1C2)Nc1nc(-c2ccccn2)cs1 (stereo not given)	-37	7	-2	10	3
CC(CCc1ccccc1)NC(=O)Nc1c[nH]c2ccccc12 (stereo not given)	x	39*	x	x	x
O=C(C[n+]1ccc(CCSc2ccc(F)cc2)cc1)c1ccccc1	-36	46*	-1	x	0
COc1ccc(CCNC(=O)NCC[C@H](O)c2cccs2)cc1	x	-2	x	x	x
O=C(Nc1ccc2c(c1)OCO2)N1CCn2cccc2[C@H]1c1ccc(F)c(F)c1	x	33*	x	x	x
CCN(CC)Cc1ccc(O)c2ncccc12	x	139*	x	x	x
COc1ccc(OC)c(-c2cc(C(=O)NCC#CCOc3ccc4c(c3)OCO4)n(C)n2)c1	x	53*	x	x	x
SMILES	PrP 5UTR inh	SSB-PriA inh	3CLpro inhibitor	PrPC surface inh	BJeLR lethal
O=C(O)c1cccc(NN=Cc2ccc(-c3ccccc3)cc2)c1	x	-7	x	x	x
C#CCOCCOCCOCCNc1nc(N2CCN(C(=O)CCCCCCCCCCNC(=O)[C@H]([C@@H](C)CC)n3cc(CCCCN=C(N)N)nn3)CC2)nc(N2CCN(C(=O)CCCCCCCCCCNC(=O)[C@H](CO)n3cc(CCCCCN)nn3)CC2)n1	-22	39*	x	x	x
Cc1cc(C)c2nc(N(CCCN(C)C)C(=O)c3ccc4c(c3)CCCC4)sc2c1	x	43*	x	-6	3
CC(=O)N1N=C(c2ccsc2)C[C@H]1c1cccs1	x	-10	x	x	x
O=C(CSc1nnc(-c2ccccc2)n1-c1ccccc1)Nc1cccc2ccccc12	x	x	x	7	x
COc1cccc(-c2nnc3ccc(OCCNC(=O)c4ccc(F)c(F)c4)nn23)c1	x	-16	x	x	x
Fc1ccc(Cn2ccc3ccccc32)cc1	x	-44	x	x	x
COc1cccc(NC(=S)NCc2ccc3c(c2)cc(C)n3C)c1	-21	24	4	19	6
Cc1cc(NC(=O)c2ccc([N+](=O)[O-])o2)n(-c2nc3c(cnn3-c3ccc(Cl)cc3)c(=O)[nH]2)n1	x	1	x	x	x
C=CCOCC(O)Cn1c(NCc2ccco2)nc2c1c(=O)[nH]c(=O)n2C (stereo not given)	x	67*	x	x	x
O=[N+]([O-])c1ccccc1NN=C1CC2CC=CC12 (stereo not given)	x	71*	x	x	x
CCc1ccc(S(=O)(=O)NCc2nn(CCN3CCCC3)c(=O)c3ccccc23)s1	x	44*	x	x	x
CCc1ccc(C(=O)c2cnc3ccc(OC)cc3c2N2CCCC2)cc1	x	7	x	x	x
Cc1ccc(OCCNc2cc(N3CCN(CCO)CC3)ccc2[N+](=O)[O-])cc1C	-11	55*	1	-10	3
Cc1n[nH]c(=O)nc1N/N=C\c1ccc(N(C)C)cc1	x	-4	x	x	x
COc1ccccc1NCc1ccc(O)c2ncccc12	x	54	x	x	x
CC(=O)N1CCc2c(sc(NC(=O)Cc3ccc(F)cc3)c2C#N)C1	8	60*	4	-1	-3
CCN(CC)CCOC(=O)c1ccc(NC(=O)CCCN2C(=O)/C(=C\c3cccs3)SC2=S)cc1	-14	42*	8	-11	7
c1ccc(-c2n[nH]c(-c3ccccn3)n2)nc1	-65	93*	0	2	-3
CN(C)c1cc(Nc2ccc(O)cc2)c([N+](=O)[O-])c2nonc12	-3	3	-5	-10	-14
CSc1ccccc1NC(=O)C(=O)NCC(C)(O)c1cc2ccccc2o1 (stereo not given)	x	-8	x	x	x
Cc1ccc(S(=O)(=O)Nc2ccccc2-c2ccccc2NS(=O)(=O)c2ccc(C)cc2)cc1	-11	7	14*	1	4
COc1ccc(OC)c(S(=O)(=O)NCC(c2cccc3ccccc23)N2CCOCC2)c1 (stereo not given)	x	-3	x	x	x
Cc1ccccc1-c1nc(C#N)c(N2CCOCC2)o1	x	70*	x	x	x
CN1C=CC=C/C1=C(\C#N)c1nc2ccccc2[nH]1	-14	6	-3	-25	-12
SMILES	PrP 5UTR inh	SSB-PriA inh	3CLpro inhibitor	PrPC surface inh	BJeLR lethal
CC1(C(=O)NC2CCCC2)Cc2ccccc2C(=O)O1 (stereo not given)	x	-2	x	x	x
COc1ccc(NC(=S)N=C(Nc2ccc(C)cc2)c2ccccc2)cc1	x	46*	x	x	x
O=C(c1ccco1)N1CCN(c2cc(Nc3ccccn3)ncn2)CC1	x	-8	x	x	x
CNc1nc(Nc2ccccc2)nc(OCC(F)(F)F)n1	3	-6	1	6	5
CCOC(=O)c1c(C)oc2cc(Br)c(OCCOc3ccccc3F)cc12	x	-10	x	x	x
CCCc1cc(NCCOCCO)n2c(nc3ccccc32)c1C#N	x	x	x	0	x
FC(F)(F)c1ccc(CSc2nccn2-c2ccccc2)cc1	-21	48*	-1	5	2
O=C(COc1ccc(Cl)cc1Cl)NN=Cc1cccnc1	x	-1	x	x	x
O=S(=O)(NCC1CCCN1c1ccccc1)c1ccc(OC(F)(F)F)cc1 (stereo not given)	x	18	x	x	x
O=C(O)CCC(=NNC(=O)CNC(=O)Cc1ccccc1)c1ccccc1	x	2	x	x	x
CCOc1ncccc1C(=O)OCC(=O)Nc1nnc(-c2ccccc2)o1	-15	3	x	-6	6
CCCc1nnsc1C(=O)NCCn1ccnc1-c1ncccn1	x	72*	x	x	x
NC(=NOC(=O)c1ccc(Cl)cc1Cl)c1ccccn1	x	-23	x	x	x
